From PubChem BioAssay
ALDH1A1 inh: inhibitors of human aldehyde dehydrogenase 1A1; Purified ALDH1A1, NADH fluorescence, propionaldehyde substrate; Potency, µM (top dose mostly 75.3 µM), for inactives: top-dose activity, negative = inhibition, usual class: inhibitors; hit rate 7.3% among 220,000; AID 1030;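 further: potency means the concentration at half of the fitted maximal effect; plate controls were no enzyme wells and a reference inhibitor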
HTT aggregate: reduces HttQ103-GFP aggregates in PC12 cells; PC12 HttQ103-GFP aggregates, Acumen cytometry, 40 h; Potency, µM (doses to about 46.1 µM), for inactives: at the highest dose activity change, negative = inhibition, hits mostly inhibitors; hit rate 1.1% among 220,000; active means well fitted curve in the direction sought with a large enough effect; inconclusive means small, poorly fitted or top-dose-only effect, or another doubt; inactive means no such curve, though single readings can be large; an effect the other way counts as inactive or inconclusive; further: potency means the concentration at half of the fitted maximal effect; on the % scale 0 is the no-effect control and ±100 the full control effect; nearly all actives have a fitted effect of over 60% in size
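Aggregates are detected as GFP objects 1–25 µm with signal 6 STDEV over background in lysates of induced PC12 cells. These carry Huntingtin exon 1 with 103 glutamines fused to GFP under an ecdysone promoter; compounds titrated.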
HPGD block: blocks human HPGD enzyme activity; P15428; AID 894; purified HPGD, NADH fluorescence kinetic, PGE2 substrate; hit rate 4.3% among 150,000; Potency, µM, for the others: top-dose activity change, negative = inhibition, actives largely listed as inhibitors; further: potency means the concentration at half of the fitted maximal effect; on the % scale 0 is the no-effect control and ±100 the full control effect
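NADH formation kinetics: reaction with 30 uM PGE2 and 1 mM NAD+ (final), 20 nM enzyme, Tris-HCl pH 8 with Tween 20, after 15 min compound preincubation at room temperature. Fluorescence change, last versus first of five reads.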
JMJD2E inh: inhibitors of human JMJD2E histone demethylase | JMJD2E catalytic domain, FDH-coupled NADH fluorescence (FDH is formaldehyde dehydrogenase) | hit rate 1.6% among 230,000 | Potency, µM (doses to about 57.1 µM), without a hit: top-dose activity change, negative = inhibition, most hits filed as inhibitors | B2RXH2;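 further: potency means the concentration at half of the fitted maximal effect; 0% = wells with enzyme and -100% = buffer wells without enzyme; nearly all actives have a fitted effect of over 50% in size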
CBFb RUNX1 block: CBF-beta/RUNX1 interaction disruption; Q01196+Q13951; AlphaScreen CBFb-His/RUNX1-biotin binding, biochemical; Potency, µM (top dose mostly 59.8 µM), for inactives: top-dose activity, negative = inhibition, most hits filed as inhibitors; 230,000 tested, under 10 active; AID 1477; active means well fitted curve in the direction sought with a large enough effect; inconclusive means small, poorly fitted or top-dose-only effect, or another doubt; inactive means no such curve, though single readings can be large; an effect the other way counts as inactive or inconclusive; further: % of control where 0% means no effect
Target sequence (Q01196 whole entry, looked up): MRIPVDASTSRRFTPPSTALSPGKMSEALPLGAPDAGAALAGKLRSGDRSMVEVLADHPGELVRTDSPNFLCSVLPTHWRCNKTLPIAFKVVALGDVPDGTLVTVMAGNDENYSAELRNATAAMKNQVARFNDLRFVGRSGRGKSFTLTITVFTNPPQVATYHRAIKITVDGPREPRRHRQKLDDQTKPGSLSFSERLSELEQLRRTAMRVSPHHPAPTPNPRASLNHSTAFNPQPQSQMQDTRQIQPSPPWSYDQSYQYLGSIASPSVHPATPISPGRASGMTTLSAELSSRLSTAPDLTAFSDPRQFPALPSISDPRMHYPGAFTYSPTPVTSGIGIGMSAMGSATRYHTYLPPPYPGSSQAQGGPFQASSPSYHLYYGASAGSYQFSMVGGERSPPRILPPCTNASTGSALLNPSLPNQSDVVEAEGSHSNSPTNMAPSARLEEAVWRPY
Target sequence (Q13951 whole entry, looked up): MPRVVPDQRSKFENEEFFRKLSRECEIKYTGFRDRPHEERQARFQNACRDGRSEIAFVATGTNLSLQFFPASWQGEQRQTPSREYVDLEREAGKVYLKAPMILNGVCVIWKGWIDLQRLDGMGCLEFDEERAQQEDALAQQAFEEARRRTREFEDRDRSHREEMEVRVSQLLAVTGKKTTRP
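His-tagged CBF-beta and biotinylated RUNX1 (30 nM each) were premixed 20 min at room temperature, exposed to compound for 15 min, then given nickel-chelate and streptavidin AlphaScreen beads (50 ng each). After 90 min, AlphaScreen signal was read.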
HTT ATP protect: cytoprotection in Huntington HTT-Q103 PC12 cell model; PC12 HTT-Q103 induced, cytoprotection, ATP luminescence, 40 h; Potency, µM (highest dose often 56.4 µM), without a hit: cytoprotection (ATP increase), most hits filed as activators; hit rate 0.14% among 230,000; active means well fitted curve in the direction sought with a large enough effect; inconclusive means small, poorly fitted or top-dose-only effect, or another doubt; inactive means no such curve, though single readings can be large; an effect the other way counts as inactive or inconclusive; further: potency means the concentration at half of the fitted maximal effect; % of control where 0% means no effect; nearly all actives have a fitted effect of over 45% in size
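Rat PC12, Q103 Htt exon1-GFP fusion, ecdysone promoter; tebufenozide inducer 100 nM final; compound titration; qHTS, 1500 cells/well; ATPlite luminescent read.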
Starred values were filed as active, the others as inactive; ! = not active in a repeat; [ ] = remark or other dose. This is a sample that favours compounds with a hit; in the whole collection about 9.8% have one here. Unless noted, the call rests on the fitted dose curve; in most records, active means well fitted inhibition curve with a large enough effect (not every such curve was filed as active); inconclusive means small, poorly fitted or top-dose-only effect, or another doubt; inactive means no such curve, though single readings can be large or run the other way.

Screening S=C(S)N1CCCC1 returned ALDH1A1 inh 0.79µM*, HPGD block 10µM*, JMJD2E inh inconclusive, CBFb RUNX1 block inconclusive and HTT ATP protect inconclusive.
`COc1ccc([N+](=O)[O-])cc1CSc1ccccn1` gave ALDH1A1 inh inconclusive, HTT aggregate inconclusive, JMJD2E inh -2%, CBFb RUNX1 block -4% and HTT ATP protect -4%.
For CN1CCN(C(=O)COc2ccc(S(=O)(=O)N(C)Cc3ccccc3)cc2)CC1 the results were ALDH1A1 inh inconclusive, HTT aggregate -17%, HPGD block 14µM*, JMJD2E inh -4%, CBFb RUNX1 block 4% and HTT ATP protect 4%.
Screening Cc1ccc(/C=C2/C(=O)NC(=O)N(CCc3ccc(F)cc3)C2=O)o1 returned ALDH1A1 inh 5.6µM*, HTT aggregate 7%, HPGD block 3.5µM*, JMJD2E inh -8%, CBFb RUNX1 block -5% and HTT ATP protect -26%.
For O=C(CCl)NN=C(c1ccccc1)c1ccccc1 the results were ALDH1A1 inh 0.013µM*, HTT aggregate 1%, JMJD2E inh -4%, CBFb RUNX1 block 5% and HTT ATP protect 3%.
CCCCCCCCCCCCCl was read as ALDH1A1 inh 17%, HPGD block 1%, CBFb RUNX1 block -7%[21.7 µM] and HTT ATP protect 7%.
`CC(=O)c1ccc(Oc2ccc(C(=O)c3ccc(C)c(C)c3)cc2[N+](=O)[O-])cc1` gave ALDH1A1 inh 0.79µM*, HTT aggregate 15%, HPGD block 7.1µM*, JMJD2E inh -5%, CBFb RUNX1 block -21% and HTT ATP protect 20%[10 µM].
Screening N#CC(C#N)=Cc1cccnc1 returned ALDH1A1 inh 3.2µM*, HTT aggregate 15%, JMJD2E inh -17%, CBFb RUNX1 block 1% and HTT ATP protect -14%.
For C#CCO the results were ALDH1A1 inh 22µM*, HPGD block -2%, CBFb RUNX1 block 5%[21.7 µM] and HTT ATP protect 35%.
Cn1ccnc1P(=S)(c1nccn1C)N1CCOCC1 was read as ALDH1A1 inh 28µM*, HTT aggregate 7%, HPGD block 25µM*, JMJD2E inh -9%, CBFb RUNX1 block -5% and HTT ATP protect 3%.
For C[Se]C[C@H](N)C(=O)O the results were ALDH1A1 inh inconclusive, HPGD block 4%, JMJD2E inh 18µM* and CBFb RUNX1 block -3%.
Screening CCC(=NC(C)c1ccccc1)c1c(O)n(C)c(=O)n(C)c1=O (configuration not stated) returned ALDH1A1 inh 1%, HTT aggregate inconclusive, HPGD block -20%, JMJD2E inh 5%, CBFb RUNX1 block -1% and HTT ATP protect 25%[10 µM].
`O=c1[nH]c(=O)n(CCC2=CCCCC2)c(O)c1C=NCc1cccnc1` gave ALDH1A1 inh 25µM*, HTT aggregate 2%, HPGD block -14%, JMJD2E inh -4%, CBFb RUNX1 block 0% and HTT ATP protect -1%.
Screening C[C@@H](Cc1ccc2c(c1)OC(C(=O)O)(C(=O)O)O2)NC[C@H](O)c1cccc(Cl)c1 returned HTT ATP protect -5%[1.9 µM].
`CC(=O)[C@@H]1CC[C@@H]2[C@H]3CC[C@H]4C[C@@H](O)CC[C@]4(C)[C@@H]3C(=O)C[C@]21C` gave HTT ATP protect -13%[1.9 µM].
c1ccc(NNc2ccccc2)cc1 was read as ALDH1A1 inh 10µM*, HPGD block 4%, CBFb RUNX1 block 14%[21.7 µM] and HTT ATP protect 0%.
Cc1ccc(C2(c3ccc(C)c(O)c3C)CCN(C)CC2)c(C)c1O was read as ALDH1A1 inh -2%[13.5 µM], HPGD block -8% and HTT ATP protect 0%[10 µM].
`CCN(CC)S(=O)(=O)c1ccc(NN=C(C#N)C#N)cc1` gave ALDH1A1 inh 2%, HTT aggregate -4%, HPGD block 14µM*, JMJD2E inh 1% and CBFb RUNX1 block -5%.
`Cc1nn(C2CCOC(C)(C)C2)c2c1C(c1ccc(OC(C)C)cc1)SCC(=O)N2` (configuration not stated) gave ALDH1A1 inh inconclusive, HTT aggregate 9%, HPGD block -10%, JMJD2E inh -3%, CBFb RUNX1 block -9% and HTT ATP protect -18%.
For Cc1ccc(CC2C(=O)N(C)C(=O)N(C)C2=O)s1 the results were ALDH1A1 inh 20µM*, HTT aggregate 29%, HPGD block inconclusive, JMJD2E inh 136%, CBFb RUNX1 block -2% and HTT ATP protect -3%[10 µM].
Screening ClCC[N+]12CC[N+](CCCl)(CC1)C2 (tested in a mixture with another compound) returned ALDH1A1 inh inconclusive, HPGD block 1% and HTT ATP protect -2%[10 µM].
`NC(=S)Nc1ccccc1` gave ALDH1A1 inh 3%, HPGD block -2%, CBFb RUNX1 block 6%[21.7 µM] and HTT ATP protect -1%.
COc1ccccc1[N+](=O)[O-] was read as ALDH1A1 inh 25µM*, HPGD block -6%, CBFb RUNX1 block 31%[21.7 µM] and HTT ATP protect -2%.
Screening O=C(O)[C@H]1C2c3ccccc3C(c3ccccc32)[C@@H]1C(=O)NCC1CC1 returned ALDH1A1 inh 10%[13.5 µM], HPGD block -6% and HTT ATP protect -4%[10 µM].
CC(C)N1C(=O)/C(=C/C=C/c2ccco2)C(=O)N(Cc2ccco2)C1=O was read as ALDH1A1 inh 22µM*, HTT aggregate inconclusive, HPGD block 32µM*, JMJD2E inh -28%, CBFb RUNX1 block inconclusive and HTT ATP protect -41%.
For Cc1nc2cc([N+](=O)[O-])ccc2c(=O)n1-c1ccccc1[N+](=O)[O-] the results were ALDH1A1 inh 32µM*, HTT aggregate 10%[9.22 µM], JMJD2E inh -5%, CBFb RUNX1 block -1% and HTT ATP protect 14%[10 µM].
For COc1cccc(N2CCN(Cc3ccc(Cl)cc3)CC2)c1 the results were ALDH1A1 inh 10µM*, HTT aggregate 10%[9.22 µM], HPGD block -14%, JMJD2E inh 20µM*, CBFb RUNX1 block inconclusive and HTT ATP protect 8%.
